Assay outcomes from PubChem.
A selection: hits, their analogues and other compounds. The true share with any hit is near 0.88%.
Glioma ERSR ind = ER stress response induction in glioma; Potency, µM, for inactives: at the highest dose activation, hits mostly activators; 0.02% of 420,000 active; U87-MG GRP78 promoter luciferase reporter, 16 h; further: potency means the concentration at half of the fitted maximal effect; series mostly up to about 76 µM; % of control where 0% means no effect; nearly all actives have a fitted effect of over 35% in size
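Stably transfected U87-MG glioma cells carrying a GRP78-based luciferase sensor; 16 h compound incubation. Luminescence end-point read 10 min after Bright-Glo addition at room temperature.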
CtBP-E1A inh = blocks the CtBP interaction with E1A; 0.49% of 340,000 active; AlphaScreen GST-E1A/His-CtBP binding, 1536-well; stronger effect = lower value; activity change, % (concentration not given with the values); in the data active means activity change below about -65%; inconclusive means mostly about -30% to -63%; further: on the % scale 0 is the no-effect control and ±100 the full control effect
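AlphaScreen with 125 nM GST-E1A and 125 nM His-CtBP (5X stocks) in Tris pH 8.0, 300 mM NaCl, BSA, Tween 20, TCEP. Compounds preincubated 2 h at 37 deg C, then glutathione donor/nickel acceptor beads added for 1 h at 37 deg C in dark.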
Akt phos inh = Akt phosphorylation inhibition. Neuro2A IGF-stimulated pAkt S473 HTRF, 20 min; stronger effect = lower value. activity change, % for hits at 50 µM. 0.32% of 360,000 active. AID 651550; in the data active means activity change below about -80%; inconclusive means mostly about -51% to -80%; further: on the % scale 0 is the no-effect control and ±100 the full control effect
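Neuro2A cells in DMEM with 0.5% FBS, overnight at 37 deg C, given compound at single 50 µM final, then IGF (6 nM final) for 20 min at 37 deg C. Lysed; phospho-Akt Ser473 by HTRF after 24 h, 665/615 ratio.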
Six1-Eya2 blk = Six1/Eya2 interaction inhibition. AlphaScreen GST-Six1/His-Eya2 binding, biochemical; stronger effect = lower value. activity change, % (concentration not given with the values). 0.56% of 360,000 active; in the data active means activity change below about -65%; inconclusive means mostly about -30% to -63%; further: on the % scale 0 is the no-effect control and ±100 the full control effect
Target sequence (O00167 whole entry, looked up): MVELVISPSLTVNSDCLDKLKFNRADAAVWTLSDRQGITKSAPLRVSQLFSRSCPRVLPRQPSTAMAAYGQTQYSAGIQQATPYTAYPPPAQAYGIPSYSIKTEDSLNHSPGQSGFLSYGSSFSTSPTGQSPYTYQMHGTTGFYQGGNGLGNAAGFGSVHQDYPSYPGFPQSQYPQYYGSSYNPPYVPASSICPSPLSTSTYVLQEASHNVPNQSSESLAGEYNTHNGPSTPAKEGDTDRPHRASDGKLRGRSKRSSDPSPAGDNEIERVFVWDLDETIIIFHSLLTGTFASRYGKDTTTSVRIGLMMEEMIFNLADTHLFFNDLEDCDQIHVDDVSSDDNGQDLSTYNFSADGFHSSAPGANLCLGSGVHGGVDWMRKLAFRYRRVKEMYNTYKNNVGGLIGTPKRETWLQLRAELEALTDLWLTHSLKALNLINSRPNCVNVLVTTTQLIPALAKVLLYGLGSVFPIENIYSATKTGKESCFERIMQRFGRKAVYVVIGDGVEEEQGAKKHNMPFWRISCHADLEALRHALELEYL
Target sequence (Q15475 whole entry, looked up): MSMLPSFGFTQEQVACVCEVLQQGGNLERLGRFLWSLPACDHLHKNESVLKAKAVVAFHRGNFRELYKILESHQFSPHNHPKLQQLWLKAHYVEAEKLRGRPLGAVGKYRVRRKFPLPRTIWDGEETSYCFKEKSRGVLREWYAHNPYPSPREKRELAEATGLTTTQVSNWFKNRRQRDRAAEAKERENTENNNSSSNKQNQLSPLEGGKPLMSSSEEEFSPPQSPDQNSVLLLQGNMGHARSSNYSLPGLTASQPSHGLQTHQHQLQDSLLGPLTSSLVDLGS
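AlphaScreen luminescence read after one hour at 37 °C in darkness. Pin-transferred compounds met GST-Six1 and His-Eya2 protein (5X stock 250 nM/500 nM) plus glutathione donor and Ni-chelate acceptor beads (5X, 50 ug/mL).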
RGS4 inh = human RGS4 inhibition | AID 504845 | Transcreener GDP fluorescence polarization, RGS4-accelerated GTP hydrolysis | 0.039% of 390,000 active | P49798 | Potency, µM (titrated, usually from 114 µM), without a hit: top-dose activity change, negative = inhibition, most hits filed as inhibitors; further: potency means the concentration at half of the fitted maximal effect; on the % scale 0 is the no-effect control and ±100 the full control effect; nearly all actives have a fitted effect of over 75% in size
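MLSMR compounds (23 nl, pin-transferred) preincubated 10 min at room temperature with a 500nM (2x) first reagent, then RGS4 at 900nM (2x) plus Transcreener GDP mix added; fluorescence polarization (620/688 nm) read before and after 90 min at 30 °C.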
* = called active by the depositor; i = inactive; ? = inconclusive; / = no result shown; ! = a repeat was not active; [ ] = remark or other dose. Unless noted, the call rests on the fitted dose curve; in most records, active means well fitted curve in the direction sought with a large enough effect; inconclusive means small, poorly fitted or top-dose-only effect, or another doubt; inactive means no such curve, though single readings can be large; an effect the other way counts as inactive or inconclusive.

SMILES | Glioma ERSR ind | CtBP-E1A inh | Akt phos inh | Six1-Eya2 blk | RGS4 inh
O=C(CNC(=O)c1ccncc1)N/N=C/c1ccc(O)cc1O | -2% | / | i | -90* | 2%
O=C(CNC(=O)c1ccco1)Nc1ccc(F)cc1 | -2% | -96* | i | 2 | -52%
O=C(O)/C=C/C(=O)Nc1ccc2c(c1)C(=O)c1ccccc1C2=O | 3% | -23 | i | -67* | 0%
CC(C)C[C@H](NC(=O)[C@H](Cc1ccccc1)NC(=O)CNC(=O)[C@H](CCC(=O)O)NC(=O)[C@H](CCCNC(=N)N)NC(=O)[C@H](C)NC(=O)[C@H](C)NC(=O)[C@@H](N)CC(=O)O)C(=O)N[C@@H](CC(=O)O)C(=O)N[C@H](C(=O)N[C@@H](CC(C)C)C(=O)N[C@H](C(=O)N[C@H](C(=O)N[C@@H](CC(C)C)C(=O)N[C@@H](Cc1cnc[nH]1)C(=O)N[C@@H](CCCNC(=N)N)C(=O)N[C@@H](C)C(=O)NCC(=O)N[C@@H](C)C(=O)N[C@@H](CCCNC(=N)N)C(=O)O)C(C)C)C(C)C)[C@@H](C)O | -5% | / | / | / | /
O=C(Nc1cccc(Br)c1)Oc1cccc2cccnc12 | -2% | ? | i | -90* | /
CCOC(=O)Cc1c(C)c2c(C)nn(-c3ccccc3)c2oc1=O | -2% | -13 | -103%* | 2 | -11%
Cc1nc2ccccc2nc1CN1CCOc2ccc(C(C)(O)COc3ccccc3)cc2C1 (stereo not given) | 1% | / | / | / | /
O=C(O)c1cccc2cccc(-c3c4ccc(=O)c(O)c-4oc4c(O)c(O)ccc34)c12 | 11% | 0 | i | -76* | ?
O=c1cnnc(N/N=C/c2ccccn2)[nH]1 | -7% | -97* | i | -92* | -8%[11.4 µM]
CSc1ccccc1NC(=O)c1c(Br)cnn1C | -2% | 10 | -122%* | 2 | -7%
CCOC(=O)N1CCN(c2cc(NCCC(=O)O)c3c4c(onc24)-c2ccccc2C3=O)CC1 | -5% | -70* | i | -69* | ?
NC1(C(=O)O)CCc2cc(P(=O)(O)O)ccc21 (stereo not given) | -2% | / | / | / | 38µM*
Cc1c(C(=O)Nc2ccc(C(=O)O)cc2)nnn1-c1ccccc1 | -11% | / | / | / | 1%
COCCNC(=O)/C(C#N)=C/c1c(N2CCN(C)CC2)nc2c(C)cccn2c1=O | -1% | -76* | i | -2 | 5%
Cc1nnc(NC(=O)C2CCN(S(=O)(=O)c3cc([N+](=O)[O-])ccc3Cl)CC2)o1 | -3% | -82* | i | -69* | -5%
O=C(O)c1cc2c(ncc3c(=O)n(-c4ccccc4)[nH]c32)s1 | -1% | -68* | i | -75* | /
COc1cccc(/C=N/NC(=O)CNC(=O)c2ccco2)c1O | 3% | ? | i | -84* | 14%
Nc1c(C(=O)Nc2ccc(Cl)c(C(=O)O)c2)sc2nc3c(cc12)CCCC3 | -4% | -78* | i | -74* | -2%
O=C(O)COc1ccccc1/C=N/NC(=O)c1cc(-c2ccc(F)cc2)nc2ccccc12 | -4% | ? | i | -72* | 24%
O=C(NC[C@@H]1CCCN2CCCC[C@H]12)c1cnn(-c2nccc(-c3ccco3)n2)c1C1CC1 | -1% | / | / | / | /
N#CC(c1ccccc1O)N1N=C(c2ccccc2)CC1c1ccccc1 (stereo not given) | 3% | -8 | i | 12 | 14%
CC(=NNC(=S)N1CC2CCC(CC2)C1)c1cccc(C)n1 | 12% | -16 | i | -88* | -31%
COC(=O)C1=C(C)N=C2SC(C#N)=C(N)N2C1c1cccc(OC)c1 (stereo not given) | -3% | 1 | -115%* | -4 | -19%
COc1ccc(/C=N/NC2=NS(=O)(=O)c3ccccc32)cc1 | 0% | / | i | -4 | 2%
CCN(CC)C(=O)C1CCCN(C/C=C/c2ccccc2)C1 (stereo not given) | -3% | 16 | -105%* | 1 | -7%
SMILES | Glioma ERSR ind | CtBP-E1A inh | Akt phos inh | Six1-Eya2 blk | RGS4 inh
CCN(CC)c1ccc(N2C(=O)/C(=C/c3cccs3)SC2=S)cc1 | -3% | -17 | -103%* | -5 | 26%
COc1cccc(CN2CCC3(CCC(CNC(=O)c4ccco4)O3)CC2)c1OC (stereo not given) | -1% | / | / | / | /
COc1ccc2[nH]c(C(=O)O)c(NS(=O)(=O)c3ccc(Cl)s3)c2c1 | 0% | -9 | -88%* | -9 | -20%
COc1cnc(-c2ccccn2)nc1Sc1ccc(F)cc1 | 2% | -72* | i | ? | 18%
CCC(C)(C(=O)NC1CCCCC1)N(C(=O)CNC(C)=O)c1c(C)n(C)n(-c2ccccc2)c1=O (stereo not given) | 1% | 1 | -131%* | -1 | -16%
Cc1c(Cl)cccc1NC(=S)N(CCN(C)C)C(C)c1ccccn1 (stereo not given) | 0% | ? | i | ? | -20%
COc1ccc(CNC(=O)CCS(=O)(=O)c2ccc3c(c2)CCN3C(C)=O)cc1 | 5% | 7 | i | -92* | 6%[11.4 µM]
Cc1nc2ncccn2c1-c1csc(Nc2cccc(C(=O)O)c2)n1 | -2% | -29 | i | ? | ?
Cc1ccc2c(c1C)-c1c(ccc(C)c1C)C(=O)C2=O | -14% | -2 | i | ? | ?
CO[C@@H]1[C@@H]([C@H](C)[C@@H]2O[C@@]3(CC[C@@](C)([C@H]4CC[C@@](C)([C@H]5O[C@H]([C@H]6O[C@](C)(O)[C@H](C)C[C@@H]6C)C[C@H]5O[C@H]5C[C@@H](OC)[C@H](OC)[C@@H](C)O5)O4)O3)C[C@@H](O)[C@@H]2C)O[C@@](O)(CC(=O)O)[C@H](C)[C@H]1OC | -6% | / | / | / | /
COc1ccc(CN2CCOc3ccc(C(O)c4cccnc4)cc3C2)cc1O (stereo not given) | -5% | / | / | / | /
O=C(C[n+]1cccc2cc(Cl)ccc21)c1ccc2c(c1)CCCC2 | -3% | / | / | / | /
O=C(N/N=C/c1ccc(F)cc1)c1cc(-c2ccccn2)nc2ccccc12 | -2% | 6 | i | -2 | -5%
O=C(O)c1cccc(N2C(=O)c3cc([N+](=O)[O-])cc4cc([N+](=O)[O-])cc(c34)C2=O)c1 | -11% | -68* | i | -75* | -8%
CCOc1cc(CNc2ccc(N3CCOCC3)cc2)cc(Br)c1OCC | -4% | -67* | i | -27 | -6%
COc1cccc(C(=O)NCC2Cc3cccc(-c4cccnc4)c3O2)c1 (stereo not given) | 5% | / | / | / | /
NC(CCc1ccccc1)c1csc(Nc2cnccn2)n1 (stereo not given) | -4% | -67* | i | ? | /
CCC1CN(CCNC(=O)c2ccc3c(c2)OCCO3)Cc2cc(OC)ccc2O1 (stereo not given) | -3% | / | / | / | /
Cc1ncc(CO)c(/C=N/N=C/c2ccccc2O)c1O | 4% | -7 | i | 4 | -3%
NC(=O)N/N=C\c1cc(Br)ccc1O | -6% | 0 | i | -18 | -9%
COc1ccccc1C1CN(Cc2cccc(C)n2)Cc2ccccc2O1 (stereo not given) | -4% | / | / | / | /
Cc1ccc(NC2=C/C(=N\S(=O)(=O)c3cccs3)c3ccccc3C2=O)c(C)c1 | -12% | -85* | i | -84* | -9%
CCc1ccc(C(=O)C[N+]2(C)CCOCC2)cc1 | -2% | / | / | / | /
